From PubChem BioAssay
In the library only some 18% were active in any assay of this set; here they are far more common.
TDP1 cell CPT: DT40-hTDP1 cell growth loss with CPT; actives 12% (n = 420,000); chicken DT40 Tdp1-/-;hTDP1 cells + 20 nM CPT, ATP luminescence, 48 h; Potency, µM (titrated, usually from 46.2 µM), for inactives: at the top dose activity change, negative = growth inhibition, hits mostly inhibitors; also: potency is read from the fitted curve at half-maximal effect; % is scaled to controls: 0 for no effect and ±100 for the full control effect; nearly all actives have a fitted effect of over 55% in size
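Cell growth measured by CellTiter-Glo luminescence after a minimum 48 h, 37 C compound exposure with 20 nM CPT in Tdp1-knockout DT40 cells stably expressing hTDP1, seeded 400/well; qHTS titration format.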
IL1B secr inh: blocks inflammasome-driven IL-1 beta release; THP-1 LPS/ATP IL-1B secretion, AlphaLISA, 16 h; hits give low values; activity change, % at 57.5 µM; actives 4.7% (n = 360,000); AID 743279; in the data active = activity change below about -50%; inconclusive = mostly about -30% to -49%; also: % is scaled to controls: 0 for no effect and ±100 for the full control effect
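Secreted IL-1B measured by AlphaLISA bead assay after 16 h compound exposure of THP-1 cells; compounds (final up to 57.5 uM) added 1 h before LPS (250 ng/mL) and ATP (1.25 mM) stimulation; lower signal means less secretion.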
HepG2 viability: kills HepG2 cells in TGF-b inhibitor counter-screen | HepG2 CAGA-GFP viability, ATP luminescence, 18 h | Potency, µM (titrated, usually from 46.1 µM), inactives show at the top dose activity change, negative = cytotoxicity, hits mostly cytotoxic | actives 0.76% (n = 410,000); also: potency is read from the fitted curve at half-maximal effect
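CellTiter-Glo luminescence gave cytotoxicity after 18 hours at 37 degrees C. The cells were HepG2 CAGA-GFP in 1% FBS DMEM, stimulated with 500 pg/mL TGF-beta after compound addition. %Activity was normalised to no-cell wells (complete cell-killing) and DMSO (no toxicity), and curves were fitted and classified.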
TGFb inhibitor: TGF-b pathway inhibition | actives 1.2% (n = 410,000) | Potency, µM (series often up to 46.1 µM), inactives show at the top dose activity, negative = inhibition, actives largely listed as inhibitors | HepG2 CAGA-GFP TGF-b/SMAD3 reporter, GFP fluorescence, 18 h; TGF-beta stimulated, 500 pg/mL final; also: potency is read from the fitted curve at half-maximal effect; % is scaled to controls: 0 for no effect and ±100 for the full control effect; nearly all actives have a fitted effect of over 65% in size
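Smad-responsive CAGA-GFP expression was quantified in HEPG2 cells exposed to compounds and 500 pg/mL final TGF-beta for 18 h at 37 degrees C; unstimulated wells defined full inhibition.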
TDP1 cell noCPT: qHTS for Inhibitors of human tyrosyl-DNA phosphodiesterase 1 (TDP1): qHTS in cells in absence of CPT. actives 15% (n = 420,000). Potency, µM (titrated, usually from 46.2 µM), for the others: at the highest dose activity change, negative = growth inhibition, hits mostly inhibitors. DT40 Tdp1-/- hTDP1 cells, no CPT, ATP luminescence, 48 h; also: potency is read from the fitted curve at half-maximal effect; % is scaled to controls: 0 for no effect and ±100 for the full control effect; nearly all actives have a fitted effect of over 55% in size
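Readout: luminescence from CellTiter-Glo after 30 min in the dark at RT. Cells: DT40 Tdp1-/- with stable hTDP1, 400/well. Exposure: compounds alone, ≥48 hr, 37 °C.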
TDP1 block: inhibitors of human tyrosyl-DNA phosphodiesterase TDP1. Q9NUW8. recombinant TDP1, AlphaScreen DNA substrate cleavage. Potency, µM (series often up to 130 µM), without a hit: at the top dose activity change, negative = inhibition, actives largely listed as inhibitors. actives 0.28% (n = 350,000). AID 485290; also: potency is read from the fitted curve at half-maximal effect; % is scaled to controls: 0 for no effect and ±100 for the full control effect; nearly all actives have a fitted effect of over 40% in size
Target sequence (Q9NUW8 whole entry, looked up): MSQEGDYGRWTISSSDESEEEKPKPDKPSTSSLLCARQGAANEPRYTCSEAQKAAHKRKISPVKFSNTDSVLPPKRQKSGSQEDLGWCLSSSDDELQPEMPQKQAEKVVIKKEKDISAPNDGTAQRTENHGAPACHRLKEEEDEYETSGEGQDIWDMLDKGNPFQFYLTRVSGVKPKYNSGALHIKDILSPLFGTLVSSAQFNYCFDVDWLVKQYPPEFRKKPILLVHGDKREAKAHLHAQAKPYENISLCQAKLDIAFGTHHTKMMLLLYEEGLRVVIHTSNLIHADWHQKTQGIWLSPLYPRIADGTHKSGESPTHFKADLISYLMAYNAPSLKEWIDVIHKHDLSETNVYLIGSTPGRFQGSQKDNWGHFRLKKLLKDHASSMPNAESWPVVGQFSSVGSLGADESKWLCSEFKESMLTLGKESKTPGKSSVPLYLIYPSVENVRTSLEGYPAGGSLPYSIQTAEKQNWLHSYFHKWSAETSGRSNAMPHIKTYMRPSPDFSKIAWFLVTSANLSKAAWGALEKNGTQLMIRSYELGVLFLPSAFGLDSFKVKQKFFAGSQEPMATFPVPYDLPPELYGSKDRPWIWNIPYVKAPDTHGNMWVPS
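Enzyme-compound mixtures sat 15 min at room temperature, followed by a 5 min reaction with 15 nM final substrate and 10 min with AlphaScreen beads. Recombinant human Tdp1 was used at 1 nM final.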
Active calls of the source: *; [ ] = remark or other dose. Unless noted, calls follow the shape of the dose curve; as a rule, active = well fitted curve in the direction sought with a large enough effect; inconclusive = small, poorly fitted or top-dose-only effect, or another doubt; inactive = no such curve, though single readings can be large; an effect the other way counts as inactive or inconclusive.

How did CCOC(=O)c1c(C)[nH]c(C)c1S(=O)(=O)N1CCCC(C(=O)Nc2cccc(C)n2)C1 (stereo not drawn) do in these assays?
TDP1 cell CPT: -25%; HepG2 viability: -8%; TGFb inhibitor: -20%; TDP1 cell noCPT: -6%; TDP1 block: 5%

What do the screens show for `O=C(C1CC1)N1CCc2cc(Br)cc(S(=O)(=O)Nc3ccc(F)c(F)c3)c21`?
TDP1 cell CPT: 23µM*; HepG2 viability: -63%; TGFb inhibitor: inconclusive; TDP1 cell noCPT: 23µM*; TDP1 block: 9%

What do the screens show for `CN(C(=O)COC(=O)/C=C/c1cccc([N+](=O)[O-])c1)C1CCS(=O)(=O)C1` (stereo not drawn)?
TDP1 cell CPT: -12%; IL1B secr inh: -9; HepG2 viability: -38%; TGFb inhibitor: -12%; TDP1 cell noCPT: 0%; TDP1 block: 3%

What do the screens show for `Cc1ccc(S(=O)(=O)N2CCN(c3ncnc4c3cnn4-c3ccccc3)CC2)cc1`?
TDP1 cell CPT: -1%; IL1B secr inh: -2; HepG2 viability: 2%; TGFb inhibitor: -1%; TDP1 cell noCPT: -17%; TDP1 block: 4%

What do the screens show for `CCn1cc(CN2CCC(C(=O)Nc3cccc(-c4cccc(F)c4)c3)CC2)cn1`?
TDP1 cell CPT: -24%; IL1B secr inh: -9; HepG2 viability: -23%; TGFb inhibitor: 0%; TDP1 cell noCPT: inconclusive; TDP1 block: 2%

Results for COc1ccc(OC)c(CNC(=O)C2CCC(=O)N2C(C)C)c1 (stereo not drawn) ?
TDP1 cell CPT: 2%; IL1B secr inh: -4; HepG2 viability: 8%; TGFb inhibitor: 6%; TDP1 cell noCPT: 5%

What do the screens show for `Cc1cc(=O)[nH]c(N/N=C/c2ccc(Cl)cc2Cl)n1`?
TDP1 cell CPT: -5%; IL1B secr inh: -5; HepG2 viability: 5%; TGFb inhibitor: 3%; TDP1 cell noCPT: -7%

How did CC(=O)N1C(=O)C2(C(C#N)=C(N)Oc3cc(C)oc(=O)c32)c2ccccc21 (stereo not drawn) do in these assays?
TDP1 cell CPT: -1%; IL1B secr inh: -12; HepG2 viability: -23%; TGFb inhibitor: 3%; TDP1 cell noCPT: -8%; TDP1 block: 3%

What do the screens show for `Cc1nc(NC(C)c2ccccc2)c2oc3ccccc3c2n1` (stereo not drawn)?
TDP1 cell CPT: 21µM*; IL1B secr inh: -6; HepG2 viability: -11%; TGFb inhibitor: -27%; TDP1 cell noCPT: 10µM*; TDP1 block: 5%

What do the screens show for `CCOc1ccc(-c2nc(N)ncc2Oc2ccc(OC)cc2)c(O)c1`?
TDP1 cell CPT: -5%; IL1B secr inh: -87*; HepG2 viability: -7%; TGFb inhibitor: -16%; TDP1 cell noCPT: 2%; TDP1 block: 8%

What do the screens show for `Cc1cccc(NC(=O)CSc2nc3ccccc3nc2N2CCC(C)CC2)c1`?
TDP1 cell CPT: 21µM*; HepG2 viability: -11%; TGFb inhibitor: -2%; TDP1 cell noCPT: 21µM*; TDP1 block: -1%

Results for CCN(CC)S(=O)(=O)c1ccc2oc(C(=O)NCc3ccccc3OC)c(C)c2c1 ?
TDP1 cell CPT: 7.3µM*; HepG2 viability: -31%; TGFb inhibitor: inconclusive; TDP1 cell noCPT: 10µM*; TDP1 block: 3%

What do the screens show for `Cc1ccccc1N1C(=O)c2ccccc2N2C(=O)c3ccccc3C12` (stereo not drawn)?
TDP1 cell CPT: 8.2µM*; IL1B secr inh: 3; HepG2 viability: 0%; TGFb inhibitor: 2%; TDP1 cell noCPT: 16µM*; TDP1 block: 2%

What do the screens show for `Cc1ccc(C2/C(=C(/O)c3ccc4c(c3)CC(C)O4)C(=O)C(=O)N2CCCn2ccnc2)cc1` (stereo not drawn)?
TDP1 cell CPT: -5%; IL1B secr inh: -7; HepG2 viability: 1%; TGFb inhibitor: 1%; TDP1 cell noCPT: -10%; TDP1 block: 7%

What do the screens show for `CC(C)C[C@H]1CN([C@@H](Cc2ccccc2)CN2CCC[C@H]2CN2C(=O)C(=O)NC[C@@H]2Cc2ccc(O)cc2)C(=O)C(=O)N1CC1CCCCCC1`?
TDP1 cell CPT: inconclusive; IL1B secr inh: -89*; TDP1 cell noCPT: 16µM*

Results for CCN(CC(=O)Nc1c(F)cccc1F)C(=O)c1cccc(S(=O)(=O)N2CCCc3ccccc32)c1 ?
TDP1 cell CPT: inconclusive; IL1B secr inh: 22; HepG2 viability: -13%; TGFb inhibitor: 2%; TDP1 cell noCPT: 16µM*

Results for COc1cccc(/C=N/NC(=O)C(C)n2nc(C)c([N+](=O)[O-])c2C)c1O (stereo not drawn) ?
TDP1 cell CPT: 0.92µM*; IL1B secr inh: 37; HepG2 viability: -7%; TGFb inhibitor: -1%; TDP1 cell noCPT: 1µM*; TDP1 block: 8%

How did Cc1ccc(Cl)cc1N1CCN(CCCNc2ncnc3onc(-c4ccc(Cl)cc4)c23)CC1 do in these assays?
TDP1 cell CPT: inconclusive; HepG2 viability: 0%; TGFb inhibitor: inconclusive; TDP1 cell noCPT: inconclusive; TDP1 block: 4%

What do the screens show for `COc1cccc(-c2cc3nc(-c4ccccc4)cc(N4CCC5(CC4)OCCO5)n3n2)c1`?
TDP1 cell CPT: inconclusive; IL1B secr inh: inconclusive; HepG2 viability: -1%; TGFb inhibitor: 0%; TDP1 cell noCPT: 21µM*; TDP1 block: inconclusive

What do the screens show for `CSc1cccc(CN2CCCC(C(=O)Nc3cccc(-n4cccn4)c3)C2)c1` (stereo not drawn)?
TDP1 cell CPT: inconclusive; IL1B secr inh: -66*; HepG2 viability: -60%; TGFb inhibitor: -17%; TDP1 cell noCPT: inconclusive; TDP1 block: 1%

Results for Oc1ccc(-c2cn3ccccc3n2)cc1O ?
TDP1 cell CPT: 26µM*; IL1B secr inh: 4; HepG2 viability: -26%; TGFb inhibitor: 3%; TDP1 cell noCPT: 13µM*

Results for COCCn1c(C)cc(/C=C2/SC(=O)N(CC(=O)N3CCCC3)C2=O)c1C ?
TDP1 cell CPT: 14%; IL1B secr inh: 10; HepG2 viability: 9%; TGFb inhibitor: 10%; TDP1 cell noCPT: 1%; TDP1 block: 0%[0.0935 µM]

What do the screens show for `COC(=O)c1nnn(CC(=O)Nc2cc(F)ccc2F)c1C(=O)OC`?
TDP1 cell CPT: 10%; HepG2 viability: 0%; TGFb inhibitor: -28%; TDP1 cell noCPT: 0%; TDP1 block: 5%

What do the screens show for `O=C1CCCN1Cc1ccccc1`?
TDP1 cell CPT: 0%; IL1B secr inh: 25; HepG2 viability: 0%; TGFb inhibitor: -7%; TDP1 cell noCPT: -7%
